KCNQ2 enhance – potentiators of rat KCNQ2 potassium channel | 310,000 tested, 0.54% active | CHO-K1 KCNQ2, FluxOR thallium flux fluorescence; stronger effect = higher value | AID 2239, 2010 | Potassium voltage-gated channel subfamily KQT member 2 (Rattus norvegicus), O88943 | B-score at 10 µM;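 active = fluorescence ratio B-score at least 3 SD of library B-scores, with initial fluorescence B-score within 3 of them, cut at about 5.3 in these data; same plate scores as AID 2156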;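 note: B-score of peak minus minimum over baseline fluorescence ratio after K+ and Tl+ stimulus; positive B-score means potentiation of KCNQ2 with more thallium influx and brighter signal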
Target sequence (O88943 whole entry, looked up): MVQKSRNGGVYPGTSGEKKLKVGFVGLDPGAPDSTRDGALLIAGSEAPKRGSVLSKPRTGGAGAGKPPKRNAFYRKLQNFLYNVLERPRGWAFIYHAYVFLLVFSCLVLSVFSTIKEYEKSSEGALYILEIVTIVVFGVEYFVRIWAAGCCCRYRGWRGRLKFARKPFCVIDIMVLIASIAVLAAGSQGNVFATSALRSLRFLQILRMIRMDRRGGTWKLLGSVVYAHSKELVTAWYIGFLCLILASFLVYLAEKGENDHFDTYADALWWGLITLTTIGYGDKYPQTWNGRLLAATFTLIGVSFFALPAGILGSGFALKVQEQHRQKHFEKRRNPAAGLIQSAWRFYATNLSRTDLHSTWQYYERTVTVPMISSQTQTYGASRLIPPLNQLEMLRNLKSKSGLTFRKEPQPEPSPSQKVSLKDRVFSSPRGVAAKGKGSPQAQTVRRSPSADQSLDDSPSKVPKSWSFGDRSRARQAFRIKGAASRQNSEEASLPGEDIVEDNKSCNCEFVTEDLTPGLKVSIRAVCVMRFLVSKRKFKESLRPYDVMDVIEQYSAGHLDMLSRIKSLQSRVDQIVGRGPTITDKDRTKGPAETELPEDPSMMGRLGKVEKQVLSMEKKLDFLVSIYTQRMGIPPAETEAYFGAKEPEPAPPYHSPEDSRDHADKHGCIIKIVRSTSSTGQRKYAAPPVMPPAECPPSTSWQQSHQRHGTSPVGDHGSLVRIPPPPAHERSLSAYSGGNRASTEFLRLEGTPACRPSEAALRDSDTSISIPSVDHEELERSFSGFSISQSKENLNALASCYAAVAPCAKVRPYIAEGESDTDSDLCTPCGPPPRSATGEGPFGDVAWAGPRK
KCNQ2 inh – rat KCNQ2 potassium channel inhibitors, primary screen, cell-based, CHO-K1, FluxOR thallium flux, B-score; Potassium voltage-gated channel subfamily KQT member 2 (Rattus norvegicus), O88943; B-score at 10 µM; AID 2156, 2009; 310,000 tested, 1.1% active; 20 min; stronger effect = lower value;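 active = fluorescence ratio B-score at most minus 3 library SDs, with starting brightness B-score within 2 library SDs, cut at about -5.5 in these data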
Kir21 conf inh – mouse Kir2.1 channel blockers, retest, confirmation, cell-based, FluxOR thallium flux, duplicate; AID 2032, 2009; Tl flux remaining, % of negative control (stronger effect = lower value), % at 10 µM; shares compounds with KCNQ2 enhance; Kir2.1-expressing cells, FluxOR thallium flux fluorescence; stronger effect = lower value; 2,300 tested, 41% active;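 active = Primary-screen hit whose thallium flux fell at least 3 control SD below untreated wells in both duplicates, with normal baseline fluorescence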;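 note: 0% = blank wells without stimulus and 100% = stimulated no-compound controls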
HEK293 Tl flux – counter-screen for Kir2.1 inhibitors: effect in parental HEK293 cells | shares compounds with KCNQ2 enhance | FluxOR thallium flux fluorescence; 0% = unstimulated blank wells | FluxOR signal as % of negative control (100 = no effect), % at 10 µM | 2,300 tested, 19% active;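 active = dye signal at least 3 control SD above or below untreated wells in both duplicates, raw fluorescence within 3, either direction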;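 note: percent is based on the flux ratio of peak minus minimum fluorescence over baseline F0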
CHO-K1 Tl ctr – nonspecific thallium flux increase in parental CHO-K1, confirmation, counter-screen for KCNQ2 potentiator project, cell-based, FluxOR thallium flux, duplicate; AID 2282, 2010; parental CHO-K1 cells, FluxOR thallium flux fluorescence; zero = vehicle mean+3SD, 100% = vehicle-minus-blank window; 1,200 tested, 43% active; shares compounds with KCNQ2 enhance; activity increase over 3SD of controls, % at 10 µM;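 active = signal rise of at least 3 SD above the untreated control mean, in both duplicate wells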;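 note: counter screen of KCNQ2 potentiator hits so any rise reflects channel-independent effects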
KCNQ1 pot spec – human KCNQ1 channel potentiation off-target, confirmation, selectivity assay for KCNQ2 potentiator project, cell-based, CHO, FluxOR thallium flux | activation over 3SD threshold, % at 10 µM | shares compounds with KCNQ2 enhance | CHO KCNQ1 stable, FluxOR thallium flux fluorescence; beyond 3SD, as % of vehicle-control signal | AID 2283, 2010 | 1,200 tested, 28% active;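 active = fluorescence ratio rise of at least 3 SD of vehicle wells above their mean, in both replicate wells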;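 note: 0% = vehicle mean plus 3 SD and 100% = vehicle minus unstimulated blank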
KCNQ2 pot confirm – rat KCNQ2 channel potentiators, confirmation, cell-based, CHO, FluxOR thallium flux, duplicate. potentiation, less the hit threshold, % at 10 µM. shares compounds with KCNQ2 enhance. CHO-KCNQ2 cells, FluxOR thallium flux fluorescence. AID 2287, 2010. 1,200 tested, 68% active;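 active = fluorescence ratio rising 3 SD or more over the vehicle control mean in both replicates, plus primary screen hit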;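 note: peak minus minimum thallium fluorescence divided by baseline after K/Tl stimulus; 0% = vehicle mean plus 3 SD and 100% = vehicle minus unstimulated blank difference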
Kir21 spec – mouse Kir2.1 channel activation off-target, confirmation, selectivity assay for KCNQ2 potentiator project, cell-based, HEK293, FluxOR thallium flux | shares compounds with KCNQ2 enhance | HEK293 Kir2.1, FluxOR thallium flux fluorescence | activity over 3SD threshold, % at 10 µM | 1,200 tested, 2% active;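 active = fluorescence ratio rise of at least 3 SD above the vehicle-control mean, seen in both replicates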;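 note: 0% = vehicle mean plus 3 SD and 100% = vehicle minus no-stimulus blank window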
KCNQ2 W236L MoA – potentiators of retigabine-insensitive KCNQ2 W236L, mechanism study for KCNQ2 potentiator project, cell-based, rat KCNQ2 W236L, CHO, automated patch clamp; shares compounds with KCNQ2 enhance; automated patch clamp current; current increase over 3SD of negative controls (%), stronger effect = higher value, % at 25 µM; 940 tested, 10% active; AID 2558, 2010;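 active = current increase at least 3 SD of the untreated controls above them in both duplicate recordings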
* hit, by the source's call. This is a sample that favours compounds with a hit; in the whole collection about 1.6% have one here.

Cc1csc(NC(=O)CSc2nnc(NC(=O)NC(C)(C)C)s2)n1 was read as KCNQ2 enhance 2.1 and KCNQ2 inh inactive.
CCn1ncc(Cl)c1C(=O)NC(=S)Nc1ccccc1Br was read as KCNQ2 enhance 7.1*, KCNQ2 inh inactive, Kir21 conf inh inactive, HEK293 Tl flux 232%*, CHO-K1 Tl ctr 12*, KCNQ1 pot spec 55*, KCNQ2 pot confirm 53*, Kir21 spec -14 and KCNQ2 W236L MoA inactive.
`Cc1cc(C)c(NC(=O)CNC(=O)c2ccccc2OCc2c(C)noc2C)c(C)c1` gave KCNQ2 enhance 0.16 and KCNQ2 inh inactive.
For O=C(Nc1ccccc1Cl)Oc1ccc(-c2ccccc2)cc1 the results were KCNQ2 inh inactive.
`COc1cc(C(=S)N2CCCCC2)ccc1OCC(=O)Nc1ccc(F)cc1` gave KCNQ2 enhance 6*, KCNQ2 inh inactive, Kir21 conf inh inactive, HEK293 Tl flux inactive, CHO-K1 Tl ctr 142*, KCNQ1 pot spec 27*, KCNQ2 pot confirm 17*, Kir21 spec -46 and KCNQ2 W236L MoA inactive.
For O=C(/C=C/c1ccc([N+](=O)[O-])cc1)NCCSc1ccccc1 the results were KCNQ2 enhance 1.3 and KCNQ2 inh inactive.
For O=C(O)c1cc(-c2ccccc2)nn1CC1CC(c2cccnc2)=NO1 (stereo not drawn) the results were KCNQ2 enhance 1.3 and KCNQ2 inh inactive.
`O=C(CN1C(=O)CSc2ccc(S(=O)(=O)N3CCOCC3)cc21)NCc1cccnc1` gave KCNQ2 enhance 0.34 and KCNQ2 inh inactive.
`O=C(NNC1=C(C(=O)C(F)(F)F)CCC1)c1ccc(Cl)cc1` gave KCNQ2 enhance 7.8*, KCNQ2 inh inactive, Kir21 conf inh inactive, HEK293 Tl flux inactive, CHO-K1 Tl ctr 18*, KCNQ1 pot spec -13, KCNQ2 pot confirm 4.8*, Kir21 spec -30 and KCNQ2 W236L MoA inactive.
Screening C=CCN(C(=O)CCC(=O)Nc1cc(C)on1)C(C(=O)NC1CCCC1)c1ccc(CC)cc1 (stereo not drawn) returned KCNQ2 inh inactive.
`CCOc1cccc2cc(C(=O)NCc3ccccc3)c(=N)oc12` gave KCNQ2 inh inactive.
Screening COc1ccc(N(CC(=O)N2CCc3ccccc3C2)S(=O)(=O)c2ccccc2)cc1 returned KCNQ2 inh inactive.
Screening CNC(=O)c1sccc1SCc1c(Cl)cccc1Cl returned KCNQ2 inh inactive, Kir21 conf inh 46%* and HEK293 Tl flux inactive.
Screening COc1cc(C)ccc1OCc1cc(C(=O)N(Cc2c(C)nn(C)c2C)C2CC2)no1 returned KCNQ2 enhance 1.4 and KCNQ2 inh inactive.
`O=C(NCC(c1ccc(F)cc1)N1CCOCC1)c1cc(F)c(F)c(F)c1F` (stereo not drawn) gave KCNQ2 inh inactive.
`Cc1cccc(CSc2nnc([C@@H]3CCCN3C(=O)OC(C)(C)C)o2)c1` gave KCNQ2 inh inactive, Kir21 conf inh 56%* and HEK293 Tl flux inactive.
O=C(OCC(=O)N1CCN(S(=O)(=O)c2ccc(Cl)cc2)CC1)c1cccc(OC(F)F)c1 was read as KCNQ2 enhance 11*, KCNQ2 inh inactive, Kir21 conf inh inactive, HEK293 Tl flux inactive, CHO-K1 Tl ctr -8, KCNQ1 pot spec -16, KCNQ2 pot confirm 12*, Kir21 spec -29 and KCNQ2 W236L MoA inactive.
Screening Cc1ccc(-n2nnnc2SCC(=O)NC2CCCc3ccccc32)cc1 (stereo not drawn) returned KCNQ2 inh inactive.
Nc1nc(CSc2ccccn2)nc(Nc2ccccc2)n1 was read as KCNQ2 enhance 5.5*, KCNQ2 inh inactive, Kir21 conf inh inactive, HEK293 Tl flux inactive, CHO-K1 Tl ctr -9, KCNQ1 pot spec -20, KCNQ2 pot confirm -11 and Kir21 spec -39.
For COC(=O)C1=C(C)NC(=S)NC1c1ccc(-c2cc(Cl)ccc2Cl)o1 (stereo not drawn) the results were KCNQ2 inh inactive.
For Cc1ccc(-n2nc3c(=O)n(C(C)C(=O)NC4CC4)nc(C)c3c2C)cc1 (stereo not drawn) the results were KCNQ2 enhance 0.02 and KCNQ2 inh inactive.
CC1CN(c2nnc(NC(=O)c3ccccc3)s2)CC(C)O1 (stereo not drawn) was read as KCNQ2 enhance 0.48 and KCNQ2 inh inactive.
`Cc1ccc(O)c(CNCCNCc2cc(C)ccc2O)c1` gave KCNQ2 inh inactive, Kir21 conf inh 38%* and HEK293 Tl flux inactive.
Screening COC(=O)Cn1cnc2c(nnn2-c2ccc(OC)cc2)c1=O returned KCNQ2 enhance 0.71 and KCNQ2 inh inactive.
`CCN(CCCn1c(=S)[nH]c2ncccc2c1=O)c1ccccc1` gave KCNQ2 enhance 19*, KCNQ2 inh inactive, Kir21 conf inh inactive, HEK293 Tl flux inactive, CHO-K1 Tl ctr -20, KCNQ1 pot spec -39, KCNQ2 pot confirm 14*, Kir21 spec -25 and KCNQ2 W236L MoA inactive.
For CCOC(=O)CSc1nc2c(c(-c3ccc(C)o3)c1C#N)CCCC2 the results were KCNQ2 enhance 7.2*, KCNQ2 inh inactive, Kir21 conf inh inactive, HEK293 Tl flux inactive, CHO-K1 Tl ctr 113*, KCNQ1 pot spec -6, KCNQ2 pot confirm 6.3*, Kir21 spec -27 and KCNQ2 W236L MoA inactive.
`CCCCC(=O)Nc1ccc(C(N)=O)cc1` gave KCNQ2 enhance 0.4 and KCNQ2 inh inactive.
O=C(NNC(=O)c1ccccc1Cl)c1ccccc1Cl was read as KCNQ2 enhance 0.96 and KCNQ2 inh inactive.
`Cn1c(SCC(=O)NC2CCCCC2)nnc1-c1ccccc1O` gave KCNQ2 enhance 1.5 and KCNQ2 inh inactive.
